# Laboratory results published in PubChem BioAssay (NCATS).
# Results filed as inconclusive are left out. Entries that show only a call come without a potency. Some compounds were tested as several samples or in several runs, with calls that do not always agree. Active and inactive are the calls of the source. Calls come from the whole dose curve; as a rule, active = well fitted curve in the direction sought with a large enough effect; inconclusive = small, poorly fitted or top-dose-only effect, or another doubt; inactive = no such curve, though single readings can be large; an effect the other way counts as inactive or inconclusive.
# Assays:
# MCC-13 = test: qHTS assay to identify novel small-molecules to repurpose for Merkel cell carcinoma treatment (AID 1296009); details: MCC and control cell lines, CellTiter-Glo viability, 72 h; series mostly up to 46 µM; note: nearly all actives have a fitted effect of over 60% in size; note: potency is the fitted concentration of half-maximal effect
# Method in brief: (§1)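 Viability readout: ATP luminescence (CellTiter-Glo) after 72 hr drug exposure at 37 degree celsius. Dose-response format was 8 points for NPC and 11 points for MIPE; data normalized to in-plate controls.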
# MKL-2 = test: as above; details: MCC and control cell lines, CellTiter-Glo viability, 72 h; series mostly up to 46 µM
# Method in brief: as §1
# WaGa = test: as above; details: MCC and control cell lines, CellTiter-Glo viability, 72 h; series mostly up to 46 µM
# Method in brief: as §1
# MCC-26 = test: as above; details: MCC and control cell lines, CellTiter-Glo viability, 72 h; series mostly up to 46 µM
# Method in brief: as §1
# MKL-1 = test: as above; details: MCC and control cell lines, CellTiter-Glo viability, 72 h; series mostly up to 46 µM
# Method in brief: as §1
# UISO = test: as above; details: MCC and control cell lines, CellTiter-Glo viability, 72 h; series mostly up to 46 µM
# Method in brief: as §1
# C33A = test: Primary qHTS to identify gynecologic anti-cancer compounds using libraries of approved drugs and bioactive compounds (AID 1345084); details: Gynecologic cancer cell panel viability, ATPlite luminescence, 48 h; series mostly up to 57.5 µM; note: nearly all actives have a fitted effect of over 55% in size
# Method in brief: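 ATP-based viability (ATPlite), 1,000 cells/well, 16 h pre-incubation, 48 h compound at 37 C, 5% CO2, 15 min RT before read.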
SMILES,Potency (MCC-13),Potency (MKL-2),Potency (WaGa),Potency (MCC-26),Potency (MKL-1),Potency (UISO),Potency (C33A)
CNCCCC12CCC(c3ccccc31)c1ccccc12,inactive,23.5 µM (active),29.9 µM (active) and inactive,,,,
O=c1c(O)c(-c2ccc(O)c(O)c2)oc2cc(O)cc(O)c12,inactive,inactive,inactive,inactive,inactive,inactive,inactive
Cc1cn([C@H]2C[C@H](N=[N+]=[N-])[C@@H](CO)O2)c(=O)[nH]c1=O,,,,,,,inactive
